Inconclusive results are not listed. Active and inactive are the calls of the source. Calls come from the whole dose curve; as a rule, active = well fitted cell-killing curve with a large enough effect; inconclusive = small, poorly fitted or top-dose-only effect; inactive = flat fitted curve, though single readings scatter.
assay: Quantitative highthroughput screen to assess conditional lethalithy of P12 Ichikawa cells grown in RPMI1640 with untreated serum (RPMI+s) (AID 1963881); details: ATP luminescence, 48 h; Potency: viability; series mostly up to 45.8 µM; viability: at the top concentration; note: nearly all actives have a fitted effect of over 35% in size
From the text: Assay Provider: Jason Cantor Ph.D.
Department of Biochemistry
University of Wisconsin-Madison, Madison, WI, USA
Chemical screening studies have identified drug sensitivities across hundreds of cancer cell lines but most putative therapeutics fail to translate. Discovery and development of drug candidates in models that more accurately reflect nutrient levels in human blood is a major challenge. Here we performed high-throughput screens in conventional versus Human Plasma-Like Medium (HPLM) to identify compounds that were "missed" when screening using the artificial culture condition. Sets of conditional anticancer compounds spanned phases of clinical development and included non-oncology drugs were assessed. […] We also traced conditional phenotypes for several chemotherapeutics to availability of HPLM-specific metabolites and confirmed others for compounds whose reported targets are encoded by nonessential genes. Our findings establish generalizable strategies for exploiting conditional lethality in HPLM to reveal therapeutic candidates and mechanisms of action in cancer cells.
Described herein are the results of each viability screens against three cell lines: NOMO1 (an acute myeloid leukemia cell line); P12-Ichikawa (a T-cell acute lymphoblastic leukemia); and SEM (a B-cell ALL). Each assay was screened using 3 different cell culture media: homemade human plasma-Like medium with 10% dialyzed fetal bovine serum (HPLM+ds); RPMI1640 with 10% untreated FBS and 5mM glucose (RPMI+s); and RPMI1640 with 10% dialyzed fetal bovine serum and 5 mM glucose (RPMI+ds).
PROTOCOL TABLE (as described by Inglese J, Shamu CE and Guy RK. 2007)
SEQUENCE No. (e.g., 1, 2, 3, etc.); […] (e.g., Cells, Incubation, Reagent, etc.); VALUE and DESCRIPTION.
1; Cells; 5 uL; white, solid bottom 1536-well Greiner assay plate.
2; Compounds; 23 nL; Kalypsis pin tool (Wako USA) equipped with a 1536-well pin head to transfer to the assay plates.
3; Incubation; 48 hours; 37C incubation.
4; Reagent; 3 uL; CellTiter Glo (Promega).
5; Incubation; 5 min, room temperature
6; Detection; Luminescence, Viewlux PerkinElmer.
NOTES (numbers refer to Sequence numbers above)
1. Briefly, 5 ul of cell reagent was dispensed using a Multidrop Combi Dispenser. The NOMO1 and SEM cells were plated at 500 cells/well and the P12-Ichikawa line at 1000 cells/well.
2. After seeding the cells, 23 nL of MIPE 4.1 library compounds (in DMSO) were added to each plate using a Kalypsys 1536 Pintool dispenser. Bortezomib at final concentration of […] and DMSO were added to each plate as positive and negative controls respectively. For each screen, MIPE 4.1 compounds were added over an eleven-point concentration range […] in 3-fold dilutions.
3. Each plate was covered with a stainless steel gasketed lid to prevent evaporation and incubated for 48 hour at 37C, 95% relative humidity, and 5% CO2.
4-5. Three microliter CellTilter-GloTM luminescent substrate mix (Promega) reagent was added to the assay plate and incubated at room temperature for 5 min.
6. The luminescence signal was measured using a ViewLux (PerkinElmer) multiplate reader with a 2 second exposure time per plate. Data for each compound were normalized as percent viability such that measurements for DMSO and the empty well controls in each plate were defined as 100% and 0%, respectively.
Potency is the fitted concentration of half-maximal effect.

| Compound | viability | Potency |
| --- | --- | --- |
| C[C@@H]1[C@H](O)[C@@H](C)C=CC=CCCC=CC=CC=CC=C[C@H](O[C@H]2O[C@@H](C)[C@H](O)[C@@H](N)[C@@H]2O)CC2O[C@](O)(C[C@@H](O)[C@H](O)CC[C@@H](O)C[C@@H](O)C[C@@H](O)CC(=O)O[C@H]1C)C[C@H](O)[C@H]2C(=O)O | 96.1% (inactive) |  |
| CCN(CC)C(=O)c1ccc(C2=CC3(CCNCC3)Oc3cccc(O)c32)cc1 | 99.6% (inactive) |  |
| CN1C(=O)CCS(=O)(=O)C1c1ccc(Cl)cc1 (stereo not given) | 97.7% (inactive) |  |
| O=P1(N(CCCl)CCCl)NCCCO1 (stereo not given) |  | 14.8 µM (active) |
| COC(=O)[C@@H](N)CCCN=C(N)N[N+](=O)[O-] | 106% (inactive) |  |
| C=C(C)[C@H]1Cc2c(ccc3c2O[C@@H]2COc4cc(OC)c(OC)cc4[C@@H]2C3=O)O1 |  | 2.09 µM (active) |
| C[C@@]12OC(=O)[C@]1([C@@H](O)[C@@H]1C=CCCC1)NC(=O)[C@H]2CCCl |  | 0.235 µM (active) |
| O=C(O)C(=O)c1cn(Cc2ccccc2)c2ccc(-c3ccc(OC(F)(F)F)cc3)cc12 | 92.7% (inactive) |  |
| CCOC(=O)c1cncn1[C@H](C)c1ccccc1 | 107% (inactive) |  |
| CC(C)(O)C=CC(=O)[C@](C)(O)[C@H]1[C@H](O)C[C@]2(C)[C@@H]3CC=C4[C@@H](C=C(O)C(=O)C4(C)C)[C@]3(C)C(=O)C[C@@]12C |  | 0.148 µM (active) |
| C[C@]12CCC(=O)C=C1CC[C@@H]1[C@H]3CC[C@](C)(O)[C@@]3(C)CC[C@@H]12 | 87.9% [at 92.2 µM] (inactive) |  |
| NC1CC1c1ccccc1 (stereo not given) | 101% (inactive) |  |
| CC1=C2C[C@@H]3[C@@H](CC=C4C[C@@H](O)CC[C@@]43C)[C@@H]2CC[C@]12O[C@H]1C[C@H](C)CN[C@H]1[C@H]2C | 93.7% (inactive) |  |
| COc1cc(OC)c(OC)cc1C=O | 111% (inactive) |  |
| COC[C@H]1OC(=O)c2coc3c2[C@@]1(C)C1=C(C3=O)C2CCC(=O)[C@@]2(C)C[C@H]1OC(C)=O (stereo not given in full) | 88% (inactive) |  |
| COc1ccc2c(c1OC)CN1CCc3cc4c(cc3C1C2)OCO4 (stereo not given) |  | 1.87 µM (active) |
| CN(C)CCc1ccc(O)cc1 | 112% (inactive) |  |
| O=C(O)CNC(=O)c1c(O)c2ccccc2n(Cc2ccccc2)c1=O | 100% (inactive) |  |
| COc1ccc(C(=O)c2c(C)n(CCN3CCOCC3)c3ccccc23)cc1 | 97.2% (inactive) |  |
| CC[C@@]1(O)C(=O)OCc2c1cc1n(c2=O)Cc2cc3ccccc3nc2-1 |  | 0.0235 µM (active) |

| Compound | viability | Potency |
| --- | --- | --- |
| CC(C)(O)C(=O)Nc1ccc([N+](=O)[O-])c(C(F)(F)F)c1 |  | 8.33 µM (active) |
| CC(=Cc1csc(C)n1)[C@@H]1C[C@H]2O[C@]2(C)CCC[C@H](C)[C@@H](O)[C@@H](C)C(=O)C(C)(C)[C@@H](O)CC(=O)O1 | 25.4% (inactive) |  |
| C=C[C@@H]1CN2CCC1C[C@@H]2[C@@H](O)c1ccnc2ccccc12 (stereo not given in full) | 80% (inactive) |  |
| CC(NC(C)(C)C)C(=O)c1cccc(Cl)c1 (stereo not given) | 86.8% (inactive) |  |
| CNCC(O)c1ccc(O)cc1 (stereo not given) | 88.9% (inactive) |  |
| CN1C(=O)COc2c(C(=O)NC3CN4CCC3CC4)cc(Cl)cc21 (stereo not given) | 130% (inactive) |  |
| C#CCN(C)[C@H](C)Cc1ccccc1 | 104% (inactive) |  |
| COc1cc2cc(c1Cl)N(C)C(=O)C[C@H](OC(=O)C(C)C)[C@]1(C)O[C@H]1[C@H](C)[C@@H]1C[C@@](O)(NC(=O)O1)[C@H](OC)C=CC=C(C)C2 | 1.52% (inactive) |  |
| C#CC1(O)CCC2C3CCC4=CC(=O)CCC4(C)C3CCC21C (stereo not given) | 107% (inactive) |  |
| CC(=Cc1csc(C)n1)[C@@H]1C[C@H]2O[C@@H]2CCC[C@H](C)[C@@H](O)[C@@H](C)C(=O)C(C)(C)[C@@H](O)CC(=O)O1 | 18.3% (inactive) |  |
| CN1CCN(C(=O)O[C@H]2c3nccnc3C(=O)N2c2ccc(Cl)cn2)CC1 | 94.2% (inactive) |  |
| Cc1ncc(OC[C@@]2(c3cccc(F)c3)C[C@H]2C(=O)Nc2ccc(F)cn2)c(C)n1 | 89.1% (inactive) |  |
| CC(N[C@H]1C[C@H]1c1ccccc1)c1ccc2c(c1)OCCO2 (stereo not given in full) | 95.6% (inactive) |  |
| CC(C)N[C@@H]1CCn2c(=O)[nH]c3cccc(c32)[C@@H]1O | 99.6% (inactive) |  |
| NC1=NC(=O)N2CC12 (stereo not given) |  | 5.26 µM (active) |
| CC(=O)Nc1ccc(OC[C@](C)(O)C(=O)Nc2ccc([N+](=O)[O-])c(C(F)(F)F)c2)cc1 | 98.3% (inactive) |  |
| Cc1nc(-c2ccc(-c3ccc(C(=O)N4CCc5cc6c(cc54)C4(CCN(C)CC4)CO6)cc3)c(C)c2)no1 | 94.9% (inactive) |  |
| O=P1(NCCCl)OCCCN1CCCl (stereo not given) | 78.6% (inactive) |  |
| C[C@@H]1[C@@H](C(=O)C[C@H]2O[C@@H]3O[C@]4(C)CC[C@@H]5[C@H](C)CC[C@@H]([C@H]2C)[C@@]35OO4)O[C@@H]2O[C@]3(C)CC[C@H]4[C@H](C)CC[C@@H]1[C@@]24OO3 |  | 23.5 µM (active) |
| C[C@@H]1O[C@@H](O[C@@H]2C=C3CC[C@@H]4[C@@H](CC[C@]5(C)[C@H](c6ccc(=O)oc6)CC[C@@]45O)[C@@]3(C)CC2)[C@H](O)[C@H](O)[C@H]1O |  | 0.0418 µM (active) |
